Screening data (PubChem BioAssay)
Hits are enriched below; roughly 3.1% of the tested compounds scored in any of these assays.
EPAC1 agonist: Validation qHTS for agonist of cAMP-regulated guanine nucleotide exchange factor 3 (EPAC1); Rap guanine nucleotide exchange factor 3 (Homo sapiens), O95398; Potency, µM, usual class: activators; hit rate 1% among 16,000; AID 1645883, 2021; EPAC1 Rap1b BODIPY-GDP exchange, fluorescence; also: nearly all actives have a fitted effect of over 70% in size
EPAC2 ant val: Validation qHTS for antagonist of cAMP-regulated guanine nucleotide exchange factor 4 (EPAC2); Rap guanine nucleotide exchange factor 4 (Homo sapiens), Q8WZA2; EPAC2 Rap1B BODIPY-GDP exchange, fluorescence; Potency, µM (top dose mostly 112 µM), usual class: inhibitors; hit rate 1.7% among 16,000; also: nearly all actives have a fitted effect of over 40% in size
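Normalized against a 6.5 mM cAMP agonist control, compounds were tested on 100 nM EPAC2 exchanging Rap1B-bound BODIPY-GDP (250 nM) for 50 uM GDP. Fluorescence drop (ex 480, em 540 nm) was tracked at room temperature over 30 min at 5-min intervals.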
Of the large screens only hits and unclear results are named; the others gave an inactive call; ! = a repeat was not active. Calls follow the shape of the dose curve; as a rule, active = well fitted curve in the direction sought with a large enough effect; inconclusive = small, poorly fitted or top-dose-only effect, or another doubt; inactive = no such curve, though single readings can be large; an effect the other way counts as inactive or inconclusive.

CC[C@H](C)[C@H]1O[C@]2(C=C[C@@H]1C)C[C@@H]1C[C@@H](C/C=C(\C)[C@@H](O[C@H]3C[C@H](OC)[C@@H](O[C@H]4C[C@H](OC)[C@@H](O)[C@H](C)O4)[C@H](C)O3)[C@@H](C)/C=C/C=C3\CO[C@@H]4[C@H](O)C(C)=C[C@@H](C(=O)O1)[C@]34O)O2	EPAC2 ant val inconclusive
CC(C)=CCN1CC[C@@]2(C)c3cc(O)ccc3C[C@@H]1[C@@H]2C	none
CCNC1(c2cccs2)CCCCC1=O (centres undefined)	none
CCCCCCCCCC[N+](C)(C)CCCCCCCCCC	none
C[C@@]1(CO)[C@H](O)CC[C@@]2(C)[C@H]1CC[C@H]1C[C@@H]3C[C@@]12CC[C@]3(O)CO	EPAC2 ant val 63µM
C[C@H]1CC[C@]2(NC1)O[C@H]1C[C@H]3[C@@H]4CC[C@H]5C[C@@H](O[C@@H]6O[C@H](CO)[C@H](O[C@@H]7O[C@H](CO)[C@@H](O)[C@H](O[C@@H]8OC[C@@H](O)[C@H](O)[C@H]8O)[C@H]7O[C@@H]7O[C@H](CO)[C@@H](O)[C@H](O)[C@H]7O)[C@H](O)[C@H]6O)CC[C@]5(C)[C@H]4CC[C@]3(C)[C@H]1[C@@H]2C	none
CCC(=O)O[C@](Cc1ccccc1)(c1ccccc1)[C@H](C)CN(C)C	none
C#CCN1C(C)=C(C(=O)CCO)[C@@H](c2cccc(-n3oo3)c2)C(C(=O)OC)=C1C	EPAC1 agonist inconclusive, EPAC2 ant val 20µM
CCC(OC(C)=O)C(CC(C)NC)(c1ccccc1)c1ccccc1 (centres undefined)	none
Cc1ccccc1-n1c(CF)nc2ccc(N)cc2c1=O	none
CCOP(=S)(OCC)SCn1c(=O)oc2cc(Cl)ccc21	EPAC2 ant val 32µM
C[C@H]1[C@H]2Cc3ccc(O)cc3[C@]1(C)CCN2CCc1ccccc1	none
CC[C@]1(O)CC(O[C@@H]2CC(N(C)C)C(O)C(C)O2)c2c(cc3c(c2O)C(=O)c2c(O)cccc2C3=O)C1C(=O)OC (some centres undefined)	EPAC1 agonist inconclusive
CCOC(=O)[C@]12Cc3cc(OC)c(OC)cc3[C@H]1N(Cc1ccccc1)C(=O)c1ccccc12	none
O=C1CS[C@@H](c2ccccc2Cl)c2cc(Cl)ccc2N1	EPAC2 ant val 32µM
COc1cc2occc2c2oc(=O)ccc12	EPAC1 agonist inconclusive
Oc1cc[c]([Hg][Cl])cc1	none
CN1CC[C@]23c4c5ccc(O)c4O[C@H]2[C@@H](O)CC[C@H]3[C@H]1C5	none
CCCCCCCCCCCCCCCC[N+](C)(C)C	EPAC2 ant val 40µM!
CCC(C)(C)c1ccc(O)cc1	none
O=C1C(I)=CC(=C(c2cc(I)c(O)c(I)c2)c2ccccc2C(=O)O)C=C1I	EPAC2 ant val 45µM!
OC[C@@H](O)[C@H]1O[C@@H]2O[C@H](C(Cl)(Cl)Cl)O[C@@H]2[C@H]1O	none
NC[C@H](CS(=O)(=O)O)c1ccc(Cl)cc1	none
C[C@]12C=CC(=O)C=C1CC[C@@H]1[C@@H]2CC[C@]2(C)OC(=O)CC[C@@H]12	none
CC(=O)O[C@H]1C[C@H](O[C@H]2[C@@H](O)C[C@H](O[C@H]3[C@@H](O)C[C@H](OC4CC[C@@]5(C)C(CC[C@@H]6[C@@H]5CC[C@]5(C)[C@@H](C7=CC(=O)OC7)[C@@H](O)C[C@]65O)C4)O[C@@H]3C)O[C@@H]2C)O[C@H](C)[C@H]1O[C@@H]1O[C@H](CO)[C@@H](O)[C@H](O)[C@H]1O (some centres undefined)	none
C[C@]12CC[C@H]3[C@@H](CCC4=CC(=O)CC[C@@]43C)[C@@H]1CC[C@H]2O	none
OC[C@@H](O)[C@H]1O[C@@H]2O[C@@H](C(Cl)(Cl)Cl)O[C@@H]2[C@H]1O	none
CN[C@@]1(c2ccccc2Cl)CCCCC1=O	none
O=C1c2ccccc2-c2cccc3cccc1c23	EPAC1 agonist 112µM
CCCN(CCC)c1c([N+](=O)[O-])cc(S(N)(=O)=O)cc1[N+](=O)[O-]	EPAC2 ant val 40µM
C[C@H]1[C@@H]2Cc3ccc(O)cc3[C@@]1(C)CCN2C	none
[H+].[H+].[Hg+2].[O-]B([O-])[O-].[c-]1ccccc1	none
CCCCCCCCCC(CC)c1ccc(S(=O)(=O)O)cc1 (centres undefined)	EPAC2 ant val 56µM!
N#CC(C#N)=NNc1ccc(OC(F)(F)F)cc1	EPAC2 ant val 40µM
Nc1ccccc1C(=O)O	none
CC(C)(C)CC(C)(C)c1ccc(O)cc1	EPAC2 ant val 56µM
CC1(C)[C@H](C=C(Cl)Cl)[C@H]1C(=O)OCc1c(F)c(F)cc(F)c1F	none
COc1cc2c(cc1-c1cc3cc4ccoc4cc3oc1=O)OCO2	EPAC2 ant val 1.3µM
ClC1=C(Cl)[C@]2(Cl)[C@@H]3[C@H]4C[C@H]([C@@H]5O[C@H]45)[C@@H]3[C@@]1(Cl)C2(Cl)Cl	none
CCCCN(CC)c1c([N+](=O)[O-])cc(C(F)(F)F)cc1[N+](=O)[O-]	EPAC1 agonist inconclusive
CCCCCC[C@H]1C(=O)O[C@H](C)[C@H](NC(=O)c2cccc(NC=O)c2O)C(=O)O[C@@H](C)[C@@H]1OC(=O)CC(C)C	EPAC2 ant val 45µM
CCCCCCCCCc1ccc(O)cc1	EPAC1 agonist inconclusive, EPAC2 ant val 45µM
CCCCCCC(=O)O[C@H]1CC[C@H]2[C@@H]3CC[C@H]4CC(=O)C=C(C)[C@]4(C)[C@H]3CC[C@]12C	none
CC[C@@]1(O)CC(O)c2c(cc3c(c2O)C(=O)c2c(O)ccc(O)c2C3=O)C1C(=O)OC (some centres undefined)	EPAC1 agonist 112µM
CNc1ccc(C(=O)CC(O)CCC(C)C2OC(=O)CC(O)CC(=O)CC(O)CC(O)CC(O)CC(O)CC3(O)CC(O)C(C(=O)OC)C(CC(O[C@@H]4O[C@H](C)[C@@H](O)[C@H](N)[C@@H]4O)/C=C/C=C/C=C/C=C/C=C/C=C/C=C/C2C)O3)cc1 (some centres undefined)	EPAC1 agonist inconclusive
CCN1C[C@]2(COC)[C@H](O)C[C@H](OC)[C@@]34[C@@H]5C[C@@]6(O)[C@H](OC(=O)c7ccccc7)[C@@H]5[C@@](OC(C)=O)([C@@H]([C@H](OC)[C@H]23)[C@@H]14)[C@@H](O)[C@@H]6OC	none
NCCc1ccc(O)cc1	none
CCOC(=O)[C@]12Cc3ccsc3[C@H]1N(Cc1ccccc1)C(=O)c1ccccc12	EPAC1 agonist inconclusive, EPAC2 ant val 56µM
